# From publication PMC10668032, “Altered binding affinity of SIX1-Q177R correlates with enhanced WNT5A and WNT pathway effector expression in Wilms tumor”
# In all, about 33,000 sequences were measured (“e-score”: median about -0.053, highest 2% from about 0.38 on). The sample holds the highest values, similar sequences and a random draw of the others, so the mix is not that of the screen.
# Biological target: T1, SIX1 homeodomain (reference allele) (human, UniProt Q15475 108-198)
# T1 sequence: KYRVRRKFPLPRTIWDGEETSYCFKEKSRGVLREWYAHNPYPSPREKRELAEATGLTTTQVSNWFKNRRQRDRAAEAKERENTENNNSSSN
# Test: universal protein binding microarray; Universal all-10-mer PBM (8x60K, AMADID 030236), 300 nM GST-tagged protein, Alexa Fluor 488 anti-GST; buffer, salt, pH and temperature not stated (as in Berger); high values mean tight binding
# Settings: protein: ivt; tags: N-terminal GST; dsDNA, one strand shown
# Summary of the method: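 After in vitro transcription/translation, GST-tagged homeodomains were quantified against a recombinant GST standard curve by anti-GST western blot. They were then placed in duplicate at 300 nM final concentration on universal 'all 10-mer' protein binding microarrays of 8×60K format.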
row,Sequence,binding signal [E-score]
1,CATACCAG,0.171 ± 0.0153
2,GTAGTATA,0.267 ± 0.0665
3,AGCCGGCT,0.1726 ± 0.000438
4,AGGCCGAT,0.153 ± 0.00796
5,GTGTCAGA,0.29 ± 0.0236
6,AGGCATAT,0.308 ± 0.0386
7,ATATTACC,0.259 ± 0.0572
8,CGGGATAG,0.268 ± 0.0112
9,GGTTATAC,0.261 ± 0.0421
10,AGGATATG,0.421 ± 0.00759
11,AAGGATCA,0.383 ± 0.00738
12,AGACCCGA,0.196 ± 0.0537
13,ATTATAAT,0.151 ± 0.0936
14,AGCGTATA,0.233 ± 0.0627
15,GAATAATA,0.226 ± 0.111
16,GATCCGCA,0.411 ± 0.0362
17,CACATATC,0.404 ± 0.0155
18,TACGTATA,0.272 ± 0.0445
19,GGGATCAC,0.445 ± 0.0186
20,GGGAGATA,0.3342 ± 0.000849
21,ATCCTCAC,0.234 ± 0.0503
22,GATGGGGA,0.191 ± 0.049
23,CATATCCA,0.348 ± 0.0227
24,ATACCCCC,0.454 ± 0.015
25,ACAATACC,0.318 ± 0.028

row,Sequence,binding signal [E-score]
1,AATGATCC,0.424 ± 0.011
2,CGATCTTC,0.288 ± 0.0189
3,GATCCTGC,0.353 ± 0.0135
4,CGATCACC,0.34 ± 0.0407
5,ATATAACC,0.177 ± 0.0584
6,AGATCGCG,0.22 ± 0.0358
7,CGGGGATC,0.396 ± 0.0226
8,ATAGGATG,0.211 ± 0.00535
9,AACCGAGA,0.162 ± 0.046
10,CAGATCCG,0.322 ± 0.0638
11,CCCTTCTC,0.274 ± 0.0318
12,ACGGATTG,0.179 ± 0.0302
13,CACGGATA,0.397 ± 0.0101
14,TCAATCCA,0.163 ± 0.0587
15,GGATACCC,0.484 ± 0.00911
16,ACTGACAC,0.335 ± 0.01
17,ATCCACTG,0.152 ± 0.0476
18,AGCTATCA,0.313 ± 0.116
19,AAGATACT,0.295 ± 0.0825
20,GCATCGGA,0.161 ± 0.101
21,GTATATTA,0.267 ± 0.0332
22,TCCATACA,0.166 ± 0.0645
23,ATAGGGCG,0.158 ± 0.0277
24,CAATCCCG,0.155 ± 0.0636
25,ATGATCCC,0.448 ± 0.0106

row,Sequence,binding signal [E-score]
1,ATCTGTCA,0.208 ± 0.00539
2,ATGTATCC,0.407 ± 0.00354
3,ACACGATG,0.156 ± 0.0256
4,GACGACAC,0.164 ± 0.00255
5,CCCTCATC,0.176 ± 0.0843
6,GAGCGATA,0.344 ± 0.042
7,CATACACG,0.157 ± 0.0344
8,ATAATACG,0.385 ± 0.0407
9,AATACGGA,0.169 ± 0.0478
10,AGAATCCC,0.175 ± 0.0139
11,GCGATCCC,0.395 ± 0.0154
12,ATACACCG,0.398 ± 0.0351
13,GGATTCGA,0.212 ± 0.0426
14,AATTGTGA,0.185 ± 0.0272
15,GCGATCGC,0.378 ± 0.0183
16,CAGATCTG,0.216 ± 0.124
17,GCGGATCC,0.348 ± 0.0564
18,ATCGAAGG,0.179 ± 0.0692
19,ACGATACT,0.439 ± 0.00647
20,CAGTATCC,0.39 ± 0.0154
21,ATACCCAG,0.382
22,GAGTAATA,0.204 ± 0.00279
23,ACGGATCA,0.43 ± 0.0139
24,CGATGCAG,0.21 ± 0.0529
25,CTAAGATC,0.207 ± 0.011

row,Sequence,binding signal [E-score]
1,CCACTATC,0.227 ± 0.0482
2,ATAAGGTA,0.247 ± 0.0353
3,CTATCCAG,0.199 ± 0.0567
4,GATCTTCC,0.2463 ± 0.00105
5,GATCCTCC,0.381 ± 0.0158
6,ATACCACA,0.3 ± 0.00694
7,AGTGATAC,0.489 ± 0.00626
8,ATATCGAG,0.335 ± 0.0302
9,TACAGATA,0.267 ± 0.0119
10,TCCGATAA,0.223 ± 0.0291
11,CTGGCATA,0.228 ± 0.0218
12,ATCAATTA,0.229 ± 0.0261
13,CCGGATTA,0.351 ± 0.0231
14,CATCCGCC,0.237 ± 0.0769
15,ACGATACC,0.4766 ± 0.000912
16,GGCGATGA,0.193 ± 0.0619
17,CCATATCC,0.424
18,GCATATAC,0.227 ± 0.0131
19,CTACTATA,0.153 ± 0.00888
20,AGACACCA,0.329 ± 0.0244
21,ATCACCGA,0.251 ± 0.0115
22,ATATTGTA,0.294 ± 0.0399
23,AAATACCG,0.178 ± 0.0267
24,TCATGGGA,0.153 ± 0.0225
25,AGACGATC,0.285 ± 0.0103

row,Sequence,binding signal [E-score]
1,ACATATTA,0.161 ± 0.0413
2,GCGGTGTA,0.336 ± 0.0311
3,CACCCGGA,0.276 ± 0.0383
4,GATCGTGC,0.276 ± 0.0195
5,GTGTTATA,0.219 ± 0.0623
6,CGATATGA,0.311 ± 0.0729
7,ATGGCATC,0.155 ± 0.0404
8,AATATCCC,0.378 ± 0.0135
9,AAATACCT,0.173 ± 0.0423
10,ATCCGAAA,0.246 ± 0.022
11,GGCATATA,0.29 ± 0.00948
12,GATCATTA,0.348 ± 0.0458
13,ACGGATAC,0.454 ± 0.00689
14,CCGACCCA,0.155 ± 0.0833
15,ATATAGGG,0.229 ± 0.0134
16,ATCATGCA,0.225 ± 0.0116
17,AGCGTATC,0.411 ± 0.0267
18,ATCATGTC,0.295 ± 0.0201
19,ACGGATAA,0.216 ± 0.0405
20,AGGATCGA,0.289 ± 0.0472
21,GTGGTATA,0.3 ± 0.0344
22,TGGCATAA,0.177 ± 0.0236
23,ATACAGCC,0.225 ± 0.1
24,ATGTATTG,0.209 ± 0.0502
25,CTATACTA,0.168 ± 0.0897

row,Sequence,binding signal [E-score]
1,GAATCCCA,0.165 ± 0.0648
2,ATCCCCTA,0.374 ± 0.0124
3,CCGTATCA,0.486 ± 0.00556
4,CCTGATCA,0.306 ± 0.0156
5,GACACTCC,0.258 ± 0.0239
6,AGATACCC,0.4684 ± 0.00214
7,ATACCATA,0.3938 ± 0.0037
8,TACCCGCA,0.161 ± 0.0756
9,ACGGATCT,0.324 ± 0.0553
10,CGATACCC,0.4916 ± 0.00317
11,GTATGACA,0.153 ± 0.0497
12,AGTCGATA,0.257 ± 0.0323
13,CTAATCTC,0.175 ± 0.0194
14,ATACTAAG,0.209 ± 0.0591
15,ATCTGTGC,0.153 ± 0.0364
16,CCATATCA,0.472 ± 0.0124
17,GATCTCCA,0.239 ± 0.0181
18,AGGGTATG,0.28 ± 0.0175
19,ATATATCA,0.4 ± 0.0452
20,AGATACGA,0.279 ± 0.0423
21,GGATAGCC,0.3501 ± 0.00233
22,AGGAATCC,0.197 ± 0.00841
23,AATACCGG,0.273 ± 0.0276
24,CTGAGACC,0.261 ± 0.00696
25,CCCATGGG,0.152 ± 0.0229

row,Sequence,binding signal [E-score]
1,CTTGATCA,0.218 ± 0.037
2,ATCAGTTA,0.182 ± 0.0174
3,CACCCCTC,0.251 ± 0.0895
4,TAATCTCA,0.186 ± 0.0184
5,TACTGACA,0.182 ± 0.0373
6,AGTATAGA,0.195 ± 0.0499
7,CCGGTAGA,0.151 ± 0.0265
8,GATCACGC,0.317 ± 0.0237
9,TATCTCAA,0.329 ± 0.0572
10,CACCCCAC,0.263 ± 0.128
11,ACACCGGA,0.364 ± 0.0193
12,ACAACACC,0.23 ± 0.0178
13,ACACGGTA,0.188 ± 0.0434
14,ATCCCCAT,0.295 ± 0.0355
15,GATGCGGA,0.199 ± 0.0357
16,TGATGCCA,0.152 ± 0.025
17,CGATACCG,0.45 ± 0.0109
18,CCCGGGTC,0.288 ± 0.0806
19,AGGTGTTA,0.203 ± 0.0687
20,ATGATCAC,0.309 ± 0.0105
21,AGGCGGAT,0.346 ± 0.0312
22,CCAGATCA,0.39 ± 0.0106
23,ATATCCTG,0.394 ± 0.0206
24,ATACTTGA,0.222 ± 0.103
25,ATATCACG,0.456 ± 0.0263

row,Sequence,binding signal [E-score]
1,TATCCGCA,0.4006 ± 0.00313
2,ATACGGCC,0.344 ± 0.0108
3,ATCATGCC,0.244 ± 0.0171
4,CAATAATA,0.223 ± 0.0513
5,GGATGAGA,0.212 ± 0.0038
6,ATGCACTA,0.159 ± 0.065
7,TACATGTA,0.176 ± 0.041
8,CCCCTTCC,0.164 ± 0.0967
9,ACGAATAT,0.179 ± 0.047
10,ATACTAGC,0.245 ± 0.0797
11,GATGGATA,0.3768 ± 0.0011
12,GGATCGGA,0.38 ± 0.0357
13,GTATAAAA,0.246 ± 0.0491
14,CGCATCTC,0.154 ± 0.00741
15,CGGTACTC,0.176 ± 0.0493
16,ATCGATAC,0.446 ± 0.0107
17,ATATGCGC,0.27 ± 0.0371
18,CAGGACAC,0.187 ± 0.0771
19,CGGGCTCA,0.2 ± 0.0586
20,ACATAGTA,0.205 ± 0.029
21,ATCCCAGC,0.221 ± 0.0257
22,TACCAGTA,0.201 ± 0.0209
23,ATTAATCC,0.316 ± 0.089
24,ATCAAAAA,0.153 ± 0.0897
25,CCTATTGA,0.187 ± 0.0453

row,Sequence,binding signal [E-score]
1,ACGATCAG,0.1967 ± 0.000827
2,GATCTTGA,0.269 ± 0.0237
3,AGATACAG,0.246 ± 0.0181
4,TAGTATAA,0.199 ± 0.033
5,CAGATCAG,0.353 ± 0.0153
6,CCTGATAG,0.266 ± 0.022
7,ATTGAGTA,0.192 ± 0.0104
8,CCATACAC,0.174 ± 0.121
9,ATAATATC,0.358 ± 0.0729
10,CGAATCGA,0.182 ± 0.0398
11,ATCCCTAC,0.307 ± 0.0295
12,ATCGGTGG,0.189 ± 0.0514
13,GACGATAC,0.453 ± 0.00476
14,CGGATCTC,0.342 ± 0.0442
15,ATTATATA,0.254 ± 0.0255
16,CGTTGATC,0.152 ± 0.0357
17,ATCGATCA,0.17 ± 0.0323
18,CTAGATAC,0.349 ± 0.00583
19,CGTTGATA,0.334 ± 0.0658
20,CGGGTATA,0.365 ± 0.00269
